USP28 block: human USP28 deubiquitinase inhibition | AID 1645857 | purified USP28, Ub-rhodamine cleavage fluorescence, 30 min | inhibition, % at 25 µM | 3% of 47,000 active
USP17 inh: blocks human USP17 ubiquitin-rhodamine cleavage. purified USP17, Ub-rhodamine cleavage fluorescence, 3 h. A8MUK1. inhibition, % at 50 µM. 6.5% of 47,000 active
USP30 inh: human USP30 deubiquitinase inhibition; purified USP30, Ub-rhodamine cleavage fluorescence; inhibition, % at 25 µM; 5.3% of 47,000 active
* = called active by the depositor. The list is not random: actives were taken first. Their share in the collection is about 11%. Cut-off read from the data, not from the text of the source: active = inhibition above about 30%; inactive = the rest.

CN(C)C(=O)CNC(=O)c1ccc2onc(-c3coc(-c4ccccc4)n3)c2c1 was read as USP28 block 16, USP17 inh 42* and USP30 inh 29.
Screening CCCCc1nc2sc3c(SCC(=O)Nc4ccc(OC)cc4)ncnc3c2c2c1CCC2 returned USP28 block 29, USP17 inh 25 and USP30 inh 48*.
COc1ccccc1CNc1ncc(C(=O)NCc2ccco2)c(C)n1 was read as USP28 block -66, USP17 inh -70 and USP30 inh -356.
`Cc1nn(-c2cc(N(C)C)ncn2)c(C)c1CCC(=O)N1CCN(c2ccccn2)CC1` gave USP28 block 6, USP17 inh 5 and USP30 inh 10.
For O=C(NC(c1ccc(Cl)cc1)C1CC1)c1ccc(-n2cccn2)cc1 (stereo unspecified) the results were USP28 block 0, USP17 inh 28 and USP30 inh -22.
COc1ccc(CNC(=O)CCn2c(=O)c3sccc3n(Cc3cccc([N+](=O)[O-])c3)c2=O)cc1 was read as USP28 block 11, USP17 inh 11 and USP30 inh 13.
For Cc1ccc(CN2CCC(c3nc(-c4cnccn4)n[nH]3)CC2)c(C)c1 the results were USP28 block -4, USP17 inh -27 and USP30 inh -7.
`O=C1CCN(c2ccc([N+](=O)[O-])cc2F)CC1` gave USP28 block -4, USP17 inh -19 and USP30 inh 1.
Cc1noc(C)c1NC(=O)NC(=O)c1c(F)cccc1F was read as USP28 block 4, USP17 inh 8 and USP30 inh 21.
`O=C(Nc1cc(F)ccc1F)c1cc2ccccn2n1` gave USP28 block 1, USP17 inh 22 and USP30 inh -4.
Screening Cc1ccc(-c2nc(CNC(=O)Cc3ccccc3)cs2)cc1 returned USP28 block 5, USP17 inh 8 and USP30 inh 16.
For COc1cccc(Cn2nc3n(CC(C)C)c(=O)c4ccc(C(=O)NC(C)C)cc4n3c2=O)c1 the results were USP28 block 4, USP17 inh 18 and USP30 inh 30*.
`COc1cc(Cl)ccc1Nc1ncc(C(=O)Nc2ccc3c(c2)OCO3)c2ccccc12` gave USP28 block 16, USP17 inh 15 and USP30 inh 7.
Screening Cc1nnc2c(NC(=O)c3cc(F)ccc3F)cccn12 returned USP28 block 6, USP17 inh 14 and USP30 inh 2.
Screening Cc1ccc(NC(=O)Cn2cc(C(=O)N3CCCCC3)c(=O)c3ccc(C)nc32)cc1 returned USP28 block 1, USP17 inh -3 and USP30 inh 11.
For CC(Oc1ccccc1)C(=O)N1CCC2(CC1)NC(=O)N(CCOc1ccccc1)C2=O (stereo unspecified) the results were USP28 block 1 and USP30 inh 3.
For O=C(Cn1c(=O)c2ccccc2c2ccccc21)Nc1ccc2c(c1)OCO2 the results were USP28 block 31*, USP17 inh 53* and USP30 inh 82*.
For CSc1cccc(NC(=O)c2c(N3CCCC3=O)c3cc(F)ccc3n2C)c1 the results were USP28 block -3, USP17 inh 0 and USP30 inh -1.
CC1Oc2ccccc2C(=O)N(Cc2ccccc2)C1=O (stereo unspecified) was read as USP28 block 33*, USP17 inh 20 and USP30 inh 32*.
Screening CCc1cccc(NC(=O)Cc2nnc3ccc(-c4nc(C)no4)cn23)c1 returned USP28 block -29, USP17 inh -26 and USP30 inh -70.
`Cc1ccc(Nc2nc(Nc3cccc(Cl)c3)nc3nccnc23)cc1` gave USP28 block -210, USP17 inh -164 and USP30 inh inactive.
`COc1ccc(C(=O)Nc2ccccc2C(=O)NC(Cc2ccc(O)cc2)C(=O)NNC(=O)Cc2ccc(OC)c(OC)c2)cc1` (stereo unspecified) gave USP28 block 24, USP17 inh 31* and USP30 inh 31*.
CCCOc1ccc(C2CN3C(=O)CN(Cc4ccco4)C(=O)[C@]3(C)c3[nH]c4ccccc4c32)cc1OC (stereo partly specified) was read as USP28 block 3, USP17 inh 1 and USP30 inh 10.
COc1ccccc1Nc1ncc(C(=O)NCc2ccc3c(c2)OCO3)c2ccccc12 was read as USP28 block 5, USP17 inh 32* and USP30 inh 14.
Screening COc1cccc(NC(=O)N2C[C@@H]3c4nccn4-c4ccccc4[C@@H]3C2)c1 returned USP28 block 6, USP17 inh 4 and USP30 inh -5.
O=C(Oc1ccc(-n2cnnn2)cc1)c1ccccc1Br was read as USP28 block 2, USP17 inh 33* and USP30 inh 0.
For Cc1cc(C)n(Cc2c(C(=O)NC3CCCc4ccccc43)noc2C)n1 (stereo unspecified) the results were USP28 block -28, USP17 inh -23 and USP30 inh -133.
`Cc1cccc(C(=O)N2CCN(C3CCCCC3)CC2)c1` gave USP28 block 18, USP17 inh 10 and USP30 inh 22.
Cc1nc(-c2ccc(-c3noc(-c4ccnn4C)n3)cc2)cs1 was read as USP28 block 0, USP17 inh 33* and USP30 inh 40*.
`COc1ccc(CNS(=O)(=O)c2ccc3[nH]c(=O)ccc3c2)cc1` gave USP17 inh 47*.
O=C1C/C(=C\c2cccc(Cl)c2)Cc2ccccc21 was read as USP28 block 54*, USP17 inh 26 and USP30 inh 39*.
COc1ccc(C(=O)Nc2ccc3c(c2)CN(C(=O)c2ccco2)CC3)c(OC)c1OC was read as USP28 block 14, USP17 inh -3 and USP30 inh -14.
CCCCCNc1ncnc2c1CN(C1CCNC1)C(=O)CN2C (stereo unspecified) was read as USP28 block -6, USP17 inh -50 and USP30 inh -13.
Screening CC(C)N1CCOC2(CCN(C(=O)c3ccnnc3)CC2)c2ccccc21 returned USP28 block -20, USP17 inh -27 and USP30 inh -73.
For CCc1nc2sc(C(C)C)nn2c1S(=O)(=O)N1CCCCCC1 the results were USP28 block 10, USP17 inh -31 and USP30 inh 36*.
Cc1ccc(C)c(NC(=O)Cn2c3ncccc3c(=O)n2-c2ccccc2)c1 was read as USP28 block 5 and USP30 inh 45*.
Cc1ccc2c(c1)c(N1CCCC1=O)c(C(=O)NCC1CCCO1)n2C (stereo unspecified) was read as USP28 block 10, USP17 inh 12 and USP30 inh 29.
For COc1ncc(CN2CCOCC(Cc3ccc4[nH]ncc4c3)C2)cn1 (stereo unspecified) the results were USP28 block -6, USP17 inh -4 and USP30 inh -2.
`Cc1cc(C(=O)C(=O)Nc2cccc(Cl)c2)c(C)n1-c1ccc(F)cc1` gave USP28 block 1, USP17 inh -13 and USP30 inh 1.
For COc1ccc(OC)c(NC(C)C)c1 the results were USP28 block -5, USP17 inh 6 and USP30 inh -42.
N#Cc1cccc(NC(=O)CN2CCN(C(=O)C3COc4ccccc4O3)CC2)c1 (stereo unspecified) was read as USP28 block 0, USP17 inh -7 and USP30 inh -11.
N#Cc1ccc(NC(=O)COc2ccc(-n3cnnn3)cc2)cc1 was read as USP28 block 21, USP17 inh 49* and USP30 inh 37*.
For CCCC(=O)N1CCCC(c2nnc(C(=O)Nc3ccc(F)cc3)s2)C1 (stereo unspecified) the results were USP17 inh 14.

Source: PubChem (Buhrlage Lab, Dana-Farber Cancer Institute and Novartis Institutes for BioMedical Research (Cambridge, Mass))
